From PubChem BioAssay (Tox21) come the findings set out here.

Assay [1] addresses Cytochrome P450 2C9 (Homo sapiens) (UniProt P11712). Put plainly: Cytochrome P450 Family 2 Subfamily C Member 9 (CYP2C9) small molecule antagonists: luciferase reporter qHTS assay (AID 1671198). As to activity change, negative = inhibition: series mostly up to about 120 µM. Summed up:
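P450-Glo proluciferin substrate with CYP2C9 enzyme; 10 min RT preincubation, then NADPH regeneration 1 h at 37C; luciferin detection reagent 20 min RT, luminescence in relative luminescence units.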

Assay [2] has as its target Cytochrome P450 1A2 (Homo sapiens) (UniProt P05177). Put plainly: Cytochrome P450 Family 1 Subfamily A Member 2 (CYP1A2) small molecule antagonists: luciferase reporter qHTS assay (AID 1671199). As to activity change, negative = inhibition: series mostly up to about 120 µM. The method, boiled down: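 Inhibition of CYP1A2 conversion of proluciferin to luciferin, detected by luminescence. Reaction run 1 h at room temperature with NADPH regeneration after brief compound preincubation.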
A general note: Reporter assays use an easily measured gene product as a stand-in for the process of interest.

Assay [3] deals with Voltage-gated inwardly rectifying potassium channel KCNH2 (Homo sapiens) (UniProt Q12809). Put plainly: Human Ether-a-go-go-Related Gene (hERG) channel small molecule antagonists: fluorescence cell-based qHTS assay (AID 1671200).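 As to activity change, negative = inhibition: hERG-expressing U2OS cells given a thallium stimulus after FluxOR II dye loading; series mostly up to about 77 µM.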 Summed up:
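Kinetic two-minute fluorescence traces, sampled at 1 s, were collected following thallium stimulus of U2OS cells (1000 per well) that had been cultured overnight at 37 C and loaded with FluxOR II.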
(hERG is a cardiac potassium channel; its block is linked to QT prolongation.)

In assay [4] the target is Cytochrome P450 3A4 (Homo sapiens) (UniProt P08684). As to the kind of experiment: Cytochrome P450 Family 3 Subfamily A Member 4 (CYP3A4) small molecule antagonists: luciferase reporter qHTS assay (AID 1671201). As to activity change, negative = inhibition: series mostly up to about 120 µM. The method, boiled down:
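Proluciferin-to-luciferin conversion by CYP3A4, NADPH-regenerated, 1 h RT; luminescence read as RLU. Ketoconazole as control.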

Each structure is given as a SMILES string. Where “and” joins values, the source holds several entries; their conditions need not be identical. Equal entries are not always repeated. Inconclusive results are not listed. A structure can be active in one record and inactive in another. Calls of active or inactive are those of the source. Calls follow the shape of the dose curve; as a rule, active = well fitted curve in the direction sought with a large enough effect in the repeat runs; inconclusive = weak or mixed curves; inactive = no such curve, though single readings can be large; an effect the other way counts as inactive or inconclusive.
% is scaled to controls: 0 for no effect and ±100 for the full control effect; potency is read from the fitted curve at half-maximal effect.
Also: nearly all actives have a fitted effect of over 50% in size.

Sequence of Cytochrome P450 2C9 (Homo sapiens) (P11712 whole entry, looked up): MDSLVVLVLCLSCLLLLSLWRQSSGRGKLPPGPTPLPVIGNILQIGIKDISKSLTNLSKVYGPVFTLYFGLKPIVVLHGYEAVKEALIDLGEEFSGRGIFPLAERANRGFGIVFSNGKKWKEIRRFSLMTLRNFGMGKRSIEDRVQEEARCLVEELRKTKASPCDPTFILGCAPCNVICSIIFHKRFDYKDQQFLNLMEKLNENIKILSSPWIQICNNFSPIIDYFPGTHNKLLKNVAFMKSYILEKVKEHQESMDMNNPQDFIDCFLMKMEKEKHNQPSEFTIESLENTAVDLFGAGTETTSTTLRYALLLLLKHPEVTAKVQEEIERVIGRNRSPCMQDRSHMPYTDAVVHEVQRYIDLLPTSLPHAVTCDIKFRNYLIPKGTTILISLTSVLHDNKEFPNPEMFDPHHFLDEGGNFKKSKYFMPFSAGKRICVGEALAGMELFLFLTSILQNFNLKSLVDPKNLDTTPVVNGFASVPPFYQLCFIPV
Sequence of Cytochrome P450 3A4 (Homo sapiens) (P08684 whole entry, looked up): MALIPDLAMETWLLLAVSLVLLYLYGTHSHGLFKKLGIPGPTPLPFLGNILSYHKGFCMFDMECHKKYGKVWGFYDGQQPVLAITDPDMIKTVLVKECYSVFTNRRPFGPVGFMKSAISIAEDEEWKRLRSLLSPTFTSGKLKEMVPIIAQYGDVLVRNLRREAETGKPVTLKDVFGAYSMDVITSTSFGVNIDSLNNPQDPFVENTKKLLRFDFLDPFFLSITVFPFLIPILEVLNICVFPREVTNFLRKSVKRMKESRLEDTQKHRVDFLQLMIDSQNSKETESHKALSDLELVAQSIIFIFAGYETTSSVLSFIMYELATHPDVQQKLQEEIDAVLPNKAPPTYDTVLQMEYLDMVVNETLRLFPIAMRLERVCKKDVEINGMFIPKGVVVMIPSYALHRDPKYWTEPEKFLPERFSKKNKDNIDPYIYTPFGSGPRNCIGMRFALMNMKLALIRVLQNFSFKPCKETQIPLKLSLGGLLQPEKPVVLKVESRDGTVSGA
Sequence of Voltage-gated inwardly rectifying potassium channel KCNH2 (Homo sapiens) (Q12809 whole entry, looked up): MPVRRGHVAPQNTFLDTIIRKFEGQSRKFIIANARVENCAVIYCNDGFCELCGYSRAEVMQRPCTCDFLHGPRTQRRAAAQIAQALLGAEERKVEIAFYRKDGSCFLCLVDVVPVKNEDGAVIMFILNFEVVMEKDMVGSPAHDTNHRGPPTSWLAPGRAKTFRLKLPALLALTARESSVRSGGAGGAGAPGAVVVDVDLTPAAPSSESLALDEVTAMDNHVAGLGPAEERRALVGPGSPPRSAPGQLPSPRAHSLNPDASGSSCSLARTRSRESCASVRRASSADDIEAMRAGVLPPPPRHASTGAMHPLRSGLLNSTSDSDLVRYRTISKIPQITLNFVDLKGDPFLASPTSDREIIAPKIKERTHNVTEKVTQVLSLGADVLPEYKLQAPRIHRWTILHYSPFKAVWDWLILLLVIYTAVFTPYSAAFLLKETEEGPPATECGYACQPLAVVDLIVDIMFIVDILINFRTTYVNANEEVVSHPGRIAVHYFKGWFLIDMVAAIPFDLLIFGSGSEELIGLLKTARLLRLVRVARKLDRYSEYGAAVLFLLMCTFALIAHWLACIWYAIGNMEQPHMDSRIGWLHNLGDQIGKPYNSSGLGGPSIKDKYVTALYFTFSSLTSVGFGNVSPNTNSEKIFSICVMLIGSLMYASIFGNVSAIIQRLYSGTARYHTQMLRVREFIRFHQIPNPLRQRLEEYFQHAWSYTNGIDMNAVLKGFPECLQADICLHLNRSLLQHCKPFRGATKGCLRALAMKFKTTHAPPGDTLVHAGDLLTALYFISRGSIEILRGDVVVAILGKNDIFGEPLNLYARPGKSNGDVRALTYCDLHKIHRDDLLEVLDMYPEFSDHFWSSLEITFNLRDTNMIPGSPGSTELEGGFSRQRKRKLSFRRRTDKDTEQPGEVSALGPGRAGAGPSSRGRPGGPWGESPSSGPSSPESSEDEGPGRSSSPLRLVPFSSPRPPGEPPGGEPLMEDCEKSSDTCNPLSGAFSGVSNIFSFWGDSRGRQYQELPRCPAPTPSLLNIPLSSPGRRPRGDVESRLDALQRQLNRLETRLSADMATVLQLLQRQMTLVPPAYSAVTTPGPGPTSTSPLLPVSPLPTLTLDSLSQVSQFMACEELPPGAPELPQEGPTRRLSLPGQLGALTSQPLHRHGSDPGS
Sequence of Cytochrome P450 1A2 (Homo sapiens) (P05177 whole entry, looked up): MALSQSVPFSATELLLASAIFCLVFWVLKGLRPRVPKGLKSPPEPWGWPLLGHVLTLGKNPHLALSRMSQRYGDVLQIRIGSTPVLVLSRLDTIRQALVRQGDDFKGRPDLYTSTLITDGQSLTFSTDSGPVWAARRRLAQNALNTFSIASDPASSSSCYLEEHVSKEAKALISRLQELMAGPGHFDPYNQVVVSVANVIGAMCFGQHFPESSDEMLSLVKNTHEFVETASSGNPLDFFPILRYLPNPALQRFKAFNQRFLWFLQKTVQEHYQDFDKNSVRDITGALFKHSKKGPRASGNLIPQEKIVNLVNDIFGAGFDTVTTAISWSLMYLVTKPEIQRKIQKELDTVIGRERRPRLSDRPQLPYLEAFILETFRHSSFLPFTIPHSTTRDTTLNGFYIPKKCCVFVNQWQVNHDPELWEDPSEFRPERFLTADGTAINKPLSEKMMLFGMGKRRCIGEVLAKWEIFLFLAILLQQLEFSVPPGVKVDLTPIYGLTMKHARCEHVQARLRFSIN

Take `NC(=O)n1c(O)c(C(=O)c2cccs2)c2cc(Cl)ccc21`: the figures for the Potency in assay [1] and in assay [2] were 12.3 µM (active) and 15.5 µM (active), respectively. Besides, the Potency entry in assay [3] was “inactive”.
Turning to `O=C(O)CC(O)C(=O)O` (configuration not stated), the Potency result in assay [1], in assay [3] and in assay [4] was “inactive” each time. For the same molecule, in assay [2], the Potency entry was “inactive and 35.6 µM (active)”.
As for `Nc1ccc2c(c1)CN1C(=O)c3ccccc3C1=N2`, the Potency in assay [1] is 3.79 µM (active); in assay [2], 0.499 µM (active). Moreover, the activity change, negative = inhibition in assay [3] was 0.308% [at 15.8 µM] (inactive).
Consider `O=S1(=O)OC(c2ccc(O)cc2)(c2ccc(O)cc2)c2ccccc21`, for which the Potency is 3.17 µM (active) and 3.56 µM (active) and 2.45 µM (active) in assay [1]; 25.2 µM (active) and 39.9 µM (active) in assay [2]. In addition, the Potency result in assay [3] and in assay [4] was “inactive” in each case.
Take `CN[C@H]1CC[C@@H](c2ccc(Cl)c(Cl)c2)c2ccccc21`: the Potency in assay [1] is 30.9 µM (active); in assay [2], 17.4 µM (active).
As to `CCN(Cc1c(F)cccc1Cl)c1c([N+](=O)[O-])cc(C(F)(F)F)cc1[N+](=O)[O-]`, the values for the Potency in assay [1] and in assay [4] were 7.96 µM (active) and 0.399 µM (active), respectively. In addition, the Potency result in assay [2] and in assay [3] was “inactive” each time.
For the molecule `O=C1OC2(c3ccccc31)c1cc(Br)c(O)c(Br)c1Oc1c2cc(Br)c(O)c1Br`, the Potency in assay [1] is 5.1 µM (active) and 9.19 µM (active) and 7.76 µM (active); in assay [2] it was 29.1 µM (active). Also, the Potency result in assay [3] and in assay [4] was “inactive” throughout.
In the case of `Nc1ccc(O)c([N+](=O)[O-])c1`, the results for the Potency in assay [1] and in assay [2] were 25 µM (active) and 48.5 µM (active), respectively. For the same molecule, the Potency entry in assay [3] is “inactive”.
`Cc1cc(C)nc(NS(=O)(=O)c2ccc(N)cc2)n1`: the Potency entry in assay [1], in assay [2], in assay [3] and in assay [4] was “inactive” in each case.
On to `COc1ccc2cc(S(=O)(=O)N[C@H](CC(=O)N[C@H](Cc3ccc(CN4[C@H](C)CCC[C@@H]4C)cc3)C(=O)N(C)C(C)C)c3ccc4c(c3)OCO4)ccc2c1`, for which the Potency in assay [1] was 59.9 µM (active); in assay [3] it was 7.34 µM (active); in assay [4], 0.0949 µM (active). For the same molecule, in assay [2], the Potency entry is “inactive”.
With `CCCCC(CC)C(=O)O` (configuration not stated), the Potency result in assay [1] is “inactive and 71 µM (active)”. In addition, the Potency entry in assay [2], in assay [3] and in assay [4] was “inactive” throughout.
Consider `CCCCCCc1ccc(O)cc1O`, for which the Potency in assay [1] is 7.12 µM (active) and 6.33 µM (active) and 5.49 µM (active); in assay [2], 71.2 µM (active) and 71 µM (active) and inactive. In assay [3], the Potency entry is “inactive”.
As to `CC12CCC(CC1)C(C)(C)O2`, the Potency result in assay [1], in assay [3] and in assay [4] was “inactive” in each case. For the same molecule, in assay [2], the Potency is 31.3 µM (active) and inactive.
For the molecule `O=C(Nc1ncc([N+](=O)[O-])s1)c1cccs1`, the Potency in assay [1] was 5.49 µM (active); in assay [2], 1.82 µM (active). The Potency entry in assay [3] is “inactive”.
`C1CCC(C(CC2CCCCN2)C2CCCCC2)CC1` (configuration not stated): the Potency result in assay [1] and in assay [2] was “inactive” in each case.
For the molecule `CCCCCCCCCCCCCCCC[N+](C)(C)Cc1ccccc1`, the Potency in assay [1] is 82.2 µM (active) and 36.2 µM (active) and 30.9 µM (active); in assay [2], 36.7 µM (active) and 72.3 µM (active) and inactive; in assay [3], 1.79 µM (active) and 4.98 µM (active) and 6.74 µM (active). Further, the Potency entry in assay [4] is “inactive”.
Regarding `O=CC(=O)c1ccccc1`, the Potency result in assay [1], in assay [3] and in assay [4] was “inactive” throughout. Besides, the Potency in assay [2] was 35.6 µM (active).
Consider `Cc1ncc([N+](=O)[O-])n1C`, for which the Potency result in assay [1], in assay [2], in assay [3] and in assay [4] was “inactive” each time.
On to `CN(N=O)C(=O)N[C@@H]1[C@@H](O)[C@H](O)[C@@H](CO)O[C@@H]1O`, for which the Potency entry in assay [1], in assay [2], in assay [3] and in assay [4] was “inactive” each time.
Regarding `COc1ccc(C(Cl)=C(c2ccc(OC)cc2)c2ccc(OC)cc2)cc1`, the Potency in assay [1] was 8.9 µM (active) and 7.96 µM (active) and 7.76 µM (active). The Potency result in assay [2], in assay [3] and in assay [4] was “inactive” each time.
Take `Cc1cccc(C)c1`: the Potency result in assay [1], in assay [2], in assay [3] and in assay [4] was “inactive” each time.
As to `CCCc1cc(=O)[nH]c(=S)[nH]1`, the Potency entry in assay [1], in assay [2], in assay [3] and in assay [4] was “inactive” throughout.
`NC1CCCCC1`: the Potency entry in assay [1], in assay [3] and in assay [4] was “inactive” in each case. In assay [2], the Potency is 40.2 µM (active) and inactive.
Regarding `OC[C@H]1O[C@H](O[C@]2(CCl)O[C@H](CCl)[C@@H](O)[C@@H]2O)[C@H](O)[C@@H](O)[C@H]1Cl`, the Potency result in assay [1], in assay [2], in assay [3] and in assay [4] was “inactive” in each case.
In the case of `O=c1[nH]cc(F)c(=O)[nH]1`, the Potency result in assay [1], in assay [3] and in assay [4] was “inactive” in each case. In addition, the Potency in assay [2] is 32.9 µM (active) and inactive.
For `CS(=O)(=O)OCCCCOS(C)(=O)=O`, the Potency entry in assay [1], in assay [2], in assay [3] and in assay [4] was “inactive” throughout.
In the case of `Cc1c(C(=O)O)c(O)cc2c1C(=O)c1c(O)c([C@@H]3O[C@H](CO)[C@@H](O)[C@H](O)[C@H]3O)c(O)c(O)c1C2=O`, the Potency is 34.7 µM (active) and 39.9 µM (active) in assay [1]; 34.7 µM (active) and 39.9 µM (active) and inactive in assay [2]. In addition, the Potency entry in assay [3] and in assay [4] was “inactive” each time.
Turning to `O=C(O)c1ccccc1`, the Potency result in assay [1], in assay [3] and in assay [4] was “inactive” each time. Also, in assay [2], the Potency was 37.4 µM (active) and inactive.
In the case of `CN(C)C(=O)Nc1ccc(Cl)c(Cl)c1`, the Potency result in assay [1], in assay [3] and in assay [4] was “inactive” throughout. For the same molecule, in assay [2], the Potency is 794 nM (active) and 1.42 µM (active) and 645 nM (active).
Consider `O=C1c2c(O)cccc2Cc2cccc(O)c21`, for which the Potency entry in assay [1], in assay [2], in assay [3] and in assay [4] was “inactive” in each case.
With `Cc1ncc([N+](=O)[O-])n1CCO`, the Potency entry in assay [1], in assay [2], in assay [3] and in assay [4] was “inactive” in each case.
With `CCCCOC(=O)c1ccc(O)cc1`, the Potency in assay [1] was 32.1 µM (active) and 28.3 µM (active) and 17.4 µM (active); in assay [2], 4.54 µM (active) and 6.33 µM (active) and 4.36 µM (active). The Potency entry in assay [3] and in assay [4] was “inactive” throughout.
In the case of `CC(=O)C(=O)O`, the Potency entry in assay [1], in assay [3] and in assay [4] was “inactive” each time. Besides, in assay [2], the Potency entry was “inactive and 22.4 µM (active)”.
With `Cc1cc(=O)oc2cc(O)ccc12`, the Potency result in assay [1], in assay [3] and in assay [4] was “inactive” throughout. For the same molecule, the Potency in assay [2] is 31.7 µM (active) and 25.2 µM (active) and 17.4 µM (active).
For `NC(CO)(CO)CO`, the Potency result in assay [1], in assay [2], in assay [3] and in assay [4] was “inactive” throughout.
As for `O=c1[nH]cnc2c1ncn2[C@H]1CC[C@@H](CO)O1`, the Potency entry in assay [1], in assay [2], in assay [3] and in assay [4] was “inactive” throughout.
Regarding `C=C(C)C(=O)OCC(C)O` (configuration not stated), the Potency entry in assay [1], in assay [2], in assay [3] and in assay [4] was “inactive” in each case.
Regarding `NS(=O)(=O)O`, the Potency entry in assay [1], in assay [2], in assay [3] and in assay [4] was “inactive” each time.
As to `Cc1cn([C@H]2C=C[C@@H](CO)O2)c(=O)[nH]c1=O`, the Potency result in assay [1], in assay [2], in assay [3] and in assay [4] was “inactive” each time.
With `O=C1O[C@H]([C@@H](O)CO)C(O)=C1O`, the Potency entry in assay [1], in assay [3] and in assay [4] was “inactive” in each case. Further, the Potency result in assay [2] was “inactive and 19.5 µM (active)”.
Take `CC(=O)Nc1c(I)c(NC(C)=O)c(I)c(C(=O)O)c1I`: the Potency entry in assay [1], in assay [2], in assay [3] and in assay [4] was “inactive” in each case.
For the molecule `Nc1c2c(nc3ccccc13)CCCC2`, the Potency entry in assay [1], in assay [3] and in assay [4] was “inactive” throughout. In addition, the Potency in assay [2] is 5.03 µM (active) and 7.1 µM (active) and 7.23 µM (active).
`F[B-](F)(F)F`: the Potency entry in assay [1] and in assay [3] was “inactive” in each case. The Potency entry in assay [2] was “inactive and 40.5 µM (active)”; in assay [4], “inactive and 40.5 µM (active)”.
Regarding `NC(=O)c1cccnc1`, the Potency result in assay [1], in assay [2], in assay [3] and in assay [4] was “inactive” throughout.
